# Reference: PMC7862700, “An all-to-all approach to the identification of sequence-specific readers for epigenetic DNA modifications on cytosine”
# Tests used:
# Experiment in all cases: DAPPL (digital affinity profiling via proximity ligation, sequencing); 10 mM Tris-HCl pH 7.5, 50 mM NaCl, 1 mM DTT, 4% glycerol, room temperature, 30 min; GST-TFs on glutathione beads, 16-mer random dsDNA library, 0.1% formaldehyde crosslink after washing; high values mean tight binding
# [1] = target: T1, FLI1 (Homo sapiens, UniProt Q01543 1-452); conditions: protein: recombinant; tags: N-terminal GST; dsDNA, one strand shown
# T1 sequence: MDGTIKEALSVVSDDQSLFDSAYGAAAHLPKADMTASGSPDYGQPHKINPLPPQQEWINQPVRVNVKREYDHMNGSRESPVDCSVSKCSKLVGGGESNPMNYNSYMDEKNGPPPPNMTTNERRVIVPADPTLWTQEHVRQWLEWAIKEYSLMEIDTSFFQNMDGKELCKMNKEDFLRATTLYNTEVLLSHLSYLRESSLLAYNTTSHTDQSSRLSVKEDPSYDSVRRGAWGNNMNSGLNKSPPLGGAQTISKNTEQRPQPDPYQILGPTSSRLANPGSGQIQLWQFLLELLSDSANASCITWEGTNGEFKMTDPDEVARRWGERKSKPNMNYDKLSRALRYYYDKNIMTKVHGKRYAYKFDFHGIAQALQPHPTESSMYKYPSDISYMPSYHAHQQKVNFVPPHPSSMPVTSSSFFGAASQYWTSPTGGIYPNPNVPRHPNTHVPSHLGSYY
# Procedure, shortened: (§1)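 Sequencing on an Illumina NextSeq500 followed washing, crosslinking with 0.1% formaldehyde, proximity ligation (BsaI/T4 ligase, 1 h, 37 °C) and PCR amplification of pools that had been incubated for 30 min at room temperature with 200 nmole of a random double-stranded 16-mer DNA library in Tris/NaCl/DTT/glycerol buffer. Each pool held DNA-barcoded human transcription factors, expressed in yeast as GST fusions and captured on glutathione beads, plus a tag-only sample. Binding signal is a hexamer's read frequency for a factor divided by its frequency in the tag-only sample.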
# [2] = target: T2, ELK1 (Homo sapiens, UniProt P19419 1-428); conditions: protein: recombinant; tags: N-terminal GST; dsDNA, one strand shown
# T2 sequence: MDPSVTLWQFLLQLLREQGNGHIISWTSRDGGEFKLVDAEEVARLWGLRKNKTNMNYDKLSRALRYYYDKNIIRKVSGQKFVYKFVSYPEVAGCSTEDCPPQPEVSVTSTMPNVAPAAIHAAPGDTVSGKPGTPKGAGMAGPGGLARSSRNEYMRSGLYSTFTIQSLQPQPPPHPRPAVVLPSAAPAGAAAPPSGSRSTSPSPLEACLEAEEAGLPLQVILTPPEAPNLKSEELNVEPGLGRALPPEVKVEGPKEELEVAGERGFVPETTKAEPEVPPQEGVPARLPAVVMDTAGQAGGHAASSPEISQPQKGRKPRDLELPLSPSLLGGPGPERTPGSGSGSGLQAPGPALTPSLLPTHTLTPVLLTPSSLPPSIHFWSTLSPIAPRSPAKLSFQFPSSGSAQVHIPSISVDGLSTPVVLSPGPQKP
# Procedure, shortened: as §1
# [3] = target: T3, GABPA (Homo sapiens, UniProt Q06546 1-454); conditions: protein: recombinant; tags: N-terminal GST; dsDNA, one strand shown
# T3 sequence: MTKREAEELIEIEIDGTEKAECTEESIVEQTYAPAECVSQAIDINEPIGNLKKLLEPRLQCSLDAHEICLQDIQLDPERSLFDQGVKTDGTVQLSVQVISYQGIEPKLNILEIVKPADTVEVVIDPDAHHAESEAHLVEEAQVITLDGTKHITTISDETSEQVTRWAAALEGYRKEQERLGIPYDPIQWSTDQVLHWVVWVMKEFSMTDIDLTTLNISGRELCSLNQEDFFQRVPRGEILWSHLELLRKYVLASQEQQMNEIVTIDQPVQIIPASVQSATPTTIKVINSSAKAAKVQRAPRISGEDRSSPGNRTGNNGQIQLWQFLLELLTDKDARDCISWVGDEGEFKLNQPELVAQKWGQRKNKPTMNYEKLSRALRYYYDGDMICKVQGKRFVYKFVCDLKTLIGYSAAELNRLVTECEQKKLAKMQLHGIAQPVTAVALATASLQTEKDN
# Procedure, shortened: as §1
# [4] = target: T4, ERG (Homo sapiens, UniProt P11308 1-479); conditions: protein: recombinant; tags: N-terminal GST; dsDNA, one strand shown
# T4 sequence: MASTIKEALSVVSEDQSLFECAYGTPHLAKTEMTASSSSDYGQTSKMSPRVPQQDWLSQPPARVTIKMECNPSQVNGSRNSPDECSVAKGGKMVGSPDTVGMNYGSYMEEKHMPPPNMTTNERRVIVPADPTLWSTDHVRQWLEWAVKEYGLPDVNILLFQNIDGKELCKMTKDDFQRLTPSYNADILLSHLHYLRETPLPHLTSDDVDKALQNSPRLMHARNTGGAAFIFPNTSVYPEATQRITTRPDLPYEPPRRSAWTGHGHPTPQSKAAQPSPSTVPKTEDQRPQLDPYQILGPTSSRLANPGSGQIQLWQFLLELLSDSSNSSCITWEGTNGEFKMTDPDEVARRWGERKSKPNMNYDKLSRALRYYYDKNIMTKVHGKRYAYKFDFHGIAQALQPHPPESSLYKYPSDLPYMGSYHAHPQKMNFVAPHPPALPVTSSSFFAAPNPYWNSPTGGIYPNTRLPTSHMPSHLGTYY
# Procedure, shortened: as §1
# [5] = target: ELF1 (Homo sapiens, UniProt P32519 1-619); conditions: protein: recombinant; tags: N-terminal GST; dsDNA, one strand shown
# Procedure, shortened: as §1
# [6] = target: T5, EHF (Homo sapiens, UniProt Q9NZC4 1-300); conditions: protein: recombinant; tags: N-terminal GST; dsDNA, one strand shown
# T5 sequence: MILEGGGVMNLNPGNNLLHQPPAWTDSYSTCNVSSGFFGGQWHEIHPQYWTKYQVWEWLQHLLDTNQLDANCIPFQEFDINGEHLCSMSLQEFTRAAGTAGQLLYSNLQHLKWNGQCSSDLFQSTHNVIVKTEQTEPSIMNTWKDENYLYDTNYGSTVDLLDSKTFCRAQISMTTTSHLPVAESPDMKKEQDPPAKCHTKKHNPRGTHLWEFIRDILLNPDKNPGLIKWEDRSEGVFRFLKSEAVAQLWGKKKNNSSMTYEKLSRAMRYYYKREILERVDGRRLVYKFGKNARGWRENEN
# Procedure, shortened: as §1
# [7] = target: SPI1 (Homo sapiens, UniProt P17947 1-270); conditions: protein: recombinant; tags: N-terminal GST; dsDNA, one strand shown
# Procedure, shortened: as §1
# [8] = target: SPIB (Homo sapiens, UniProt Q01892 1-262); conditions: protein: recombinant; tags: N-terminal GST; dsDNA, one strand shown
# Procedure, shortened: as §1
# [9] = target: T6, ELK3 (Homo sapiens, UniProt P41970 1-407); conditions: protein: recombinant; tags: N-terminal GST; dsDNA, one strand shown
# T6 sequence: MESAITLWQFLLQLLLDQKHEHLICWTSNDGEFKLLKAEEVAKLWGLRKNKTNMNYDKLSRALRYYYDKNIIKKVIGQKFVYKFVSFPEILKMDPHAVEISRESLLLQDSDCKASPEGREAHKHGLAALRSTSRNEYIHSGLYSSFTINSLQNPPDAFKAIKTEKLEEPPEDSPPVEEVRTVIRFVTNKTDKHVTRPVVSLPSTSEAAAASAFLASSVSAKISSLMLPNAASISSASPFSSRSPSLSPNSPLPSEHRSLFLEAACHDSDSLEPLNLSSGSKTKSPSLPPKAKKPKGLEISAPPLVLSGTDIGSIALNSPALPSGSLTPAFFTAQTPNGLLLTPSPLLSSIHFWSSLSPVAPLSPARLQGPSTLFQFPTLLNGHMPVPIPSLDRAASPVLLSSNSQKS
# Procedure, shortened: as §1
# [10] = target: T7, FEV (Homo sapiens, UniProt Q99581 1-238); conditions: protein: recombinant; tags: N-terminal GST; dsDNA, one strand shown
# T7 sequence: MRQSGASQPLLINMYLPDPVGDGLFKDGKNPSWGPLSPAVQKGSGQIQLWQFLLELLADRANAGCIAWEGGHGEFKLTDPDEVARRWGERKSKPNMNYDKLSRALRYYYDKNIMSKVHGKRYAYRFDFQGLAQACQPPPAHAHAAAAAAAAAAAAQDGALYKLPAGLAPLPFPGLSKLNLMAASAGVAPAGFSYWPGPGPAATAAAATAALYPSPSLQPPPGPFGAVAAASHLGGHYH
# Procedure, shortened: as §1
# [11] = target: ETV5 (Homo sapiens, UniProt P41161 1-510); conditions: protein: recombinant; tags: N-terminal GST; dsDNA, one strand shown
# Procedure, shortened: as §1
# [12] = target: HSF1 (Homo sapiens, UniProt Q00613 1-529); conditions: protein: recombinant; tags: N-terminal GST; chain copies: 3; dsDNA, one strand shown
# Procedure, shortened: as §1
# [13] = target: T8, SPIC (Homo sapiens, UniProt Q8N5J4 1-248); conditions: protein: recombinant; tags: N-terminal GST; dsDNA, one strand shown
# T8 sequence: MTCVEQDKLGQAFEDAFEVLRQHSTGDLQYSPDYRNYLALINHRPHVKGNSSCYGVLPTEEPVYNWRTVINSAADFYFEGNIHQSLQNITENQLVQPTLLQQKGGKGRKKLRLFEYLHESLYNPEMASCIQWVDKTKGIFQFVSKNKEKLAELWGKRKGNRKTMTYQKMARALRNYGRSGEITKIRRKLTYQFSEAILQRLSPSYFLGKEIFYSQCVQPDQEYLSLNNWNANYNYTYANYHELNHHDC
# Procedure, shortened: as §1
# [14] = target: ELF4 (Homo sapiens, UniProt Q99607 1-663); conditions: protein: recombinant; tags: N-terminal GST; dsDNA, one strand shown
# Procedure, shortened: as §1
# [15] = target: T9, ELK4 (Homo sapiens, UniProt P28324-2 1-405); conditions: protein: recombinant; tags: N-terminal GST; dsDNA, one strand shown
# T9 sequence: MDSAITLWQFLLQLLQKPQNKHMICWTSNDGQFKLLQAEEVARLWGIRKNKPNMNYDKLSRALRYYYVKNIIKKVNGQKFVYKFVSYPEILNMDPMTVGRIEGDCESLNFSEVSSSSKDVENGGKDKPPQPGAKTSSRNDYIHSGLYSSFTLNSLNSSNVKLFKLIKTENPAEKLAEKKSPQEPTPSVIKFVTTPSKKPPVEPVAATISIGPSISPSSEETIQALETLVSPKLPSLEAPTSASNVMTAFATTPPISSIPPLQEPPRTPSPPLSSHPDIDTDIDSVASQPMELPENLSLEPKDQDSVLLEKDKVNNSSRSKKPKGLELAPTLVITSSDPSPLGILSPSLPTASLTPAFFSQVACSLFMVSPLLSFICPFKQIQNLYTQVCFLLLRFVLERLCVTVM
# Procedure, shortened: as §1
# [16] = target: T10, ETV2 (Homo sapiens, UniProt O00321 1-342); conditions: protein: recombinant; tags: N-terminal GST; dsDNA, one strand shown
# T10 sequence: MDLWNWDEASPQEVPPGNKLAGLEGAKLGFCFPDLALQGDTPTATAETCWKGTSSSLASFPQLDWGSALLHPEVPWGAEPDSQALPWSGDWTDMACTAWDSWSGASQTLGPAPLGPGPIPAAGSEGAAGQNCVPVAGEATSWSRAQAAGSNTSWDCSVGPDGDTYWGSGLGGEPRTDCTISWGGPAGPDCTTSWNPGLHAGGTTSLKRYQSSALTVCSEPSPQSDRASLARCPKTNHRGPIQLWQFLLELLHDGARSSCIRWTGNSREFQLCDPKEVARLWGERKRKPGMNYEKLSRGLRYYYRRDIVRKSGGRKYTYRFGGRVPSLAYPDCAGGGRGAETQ
# Procedure, shortened: as §1
# [17] = target: T11, ELF3 (Homo sapiens, UniProt P78545 1-371); conditions: protein: recombinant; tags: N-terminal GST; dsDNA, one strand shown
# T11 sequence: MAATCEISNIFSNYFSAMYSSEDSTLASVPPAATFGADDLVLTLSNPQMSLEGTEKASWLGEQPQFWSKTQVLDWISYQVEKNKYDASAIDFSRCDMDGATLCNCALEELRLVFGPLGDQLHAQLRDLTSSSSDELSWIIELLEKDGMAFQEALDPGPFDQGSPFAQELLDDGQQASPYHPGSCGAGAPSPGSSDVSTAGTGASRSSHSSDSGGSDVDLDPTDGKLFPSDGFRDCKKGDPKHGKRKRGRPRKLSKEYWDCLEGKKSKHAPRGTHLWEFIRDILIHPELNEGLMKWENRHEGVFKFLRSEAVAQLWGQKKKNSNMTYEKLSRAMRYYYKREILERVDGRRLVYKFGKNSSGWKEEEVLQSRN
# Procedure, shortened: as §1
# [18] = target: CRX (Homo sapiens, UniProt O43186 1-299); conditions: protein: recombinant; tags: N-terminal GST; dsDNA, one strand shown
# Procedure, shortened: as §1
# [19] = target: ETV1 (Homo sapiens, UniProt P50549 1-477); conditions: protein: recombinant; tags: N-terminal GST; dsDNA, one strand shown
# Procedure, shortened: as §1
# ELF1, sequence (P32519 whole entry): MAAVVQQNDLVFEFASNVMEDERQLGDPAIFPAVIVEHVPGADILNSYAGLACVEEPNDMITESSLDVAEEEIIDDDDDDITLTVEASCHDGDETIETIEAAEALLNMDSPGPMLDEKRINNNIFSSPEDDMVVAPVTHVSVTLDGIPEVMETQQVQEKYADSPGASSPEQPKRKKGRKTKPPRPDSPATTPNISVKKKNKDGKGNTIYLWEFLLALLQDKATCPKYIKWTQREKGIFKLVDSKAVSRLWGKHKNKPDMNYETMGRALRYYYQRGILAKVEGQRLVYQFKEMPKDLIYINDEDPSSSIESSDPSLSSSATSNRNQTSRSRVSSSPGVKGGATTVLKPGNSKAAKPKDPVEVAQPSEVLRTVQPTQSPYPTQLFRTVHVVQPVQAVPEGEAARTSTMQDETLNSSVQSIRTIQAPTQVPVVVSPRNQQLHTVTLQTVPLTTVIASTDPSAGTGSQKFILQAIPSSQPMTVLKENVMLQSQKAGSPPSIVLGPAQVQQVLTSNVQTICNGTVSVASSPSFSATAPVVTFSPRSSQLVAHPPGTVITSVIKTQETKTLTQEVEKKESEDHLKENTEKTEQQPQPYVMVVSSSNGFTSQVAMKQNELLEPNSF
# CRX, sequence (O43186 whole entry): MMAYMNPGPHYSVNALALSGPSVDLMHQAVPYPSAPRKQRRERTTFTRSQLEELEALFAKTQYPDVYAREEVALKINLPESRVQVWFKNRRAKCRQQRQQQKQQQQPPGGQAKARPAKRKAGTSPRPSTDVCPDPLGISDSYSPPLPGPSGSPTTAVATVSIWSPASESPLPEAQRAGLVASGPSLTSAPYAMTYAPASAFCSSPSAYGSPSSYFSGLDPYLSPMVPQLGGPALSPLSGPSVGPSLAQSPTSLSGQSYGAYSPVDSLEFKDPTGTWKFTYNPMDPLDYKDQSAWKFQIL
# ETV5, sequence (P41161 whole entry): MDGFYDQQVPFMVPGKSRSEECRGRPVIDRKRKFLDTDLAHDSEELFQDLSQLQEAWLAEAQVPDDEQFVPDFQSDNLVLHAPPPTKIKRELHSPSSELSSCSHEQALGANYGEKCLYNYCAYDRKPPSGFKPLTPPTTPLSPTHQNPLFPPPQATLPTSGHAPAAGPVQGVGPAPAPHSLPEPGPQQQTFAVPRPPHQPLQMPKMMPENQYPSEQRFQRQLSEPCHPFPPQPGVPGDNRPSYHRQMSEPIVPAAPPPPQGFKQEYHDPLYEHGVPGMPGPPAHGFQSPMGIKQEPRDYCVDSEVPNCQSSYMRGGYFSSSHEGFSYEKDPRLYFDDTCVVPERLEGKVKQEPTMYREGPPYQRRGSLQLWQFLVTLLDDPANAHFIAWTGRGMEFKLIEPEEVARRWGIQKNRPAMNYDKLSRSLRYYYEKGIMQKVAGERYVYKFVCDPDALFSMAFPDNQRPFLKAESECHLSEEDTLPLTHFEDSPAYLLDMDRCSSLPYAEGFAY
# HSF1, sequence (Q00613 whole entry): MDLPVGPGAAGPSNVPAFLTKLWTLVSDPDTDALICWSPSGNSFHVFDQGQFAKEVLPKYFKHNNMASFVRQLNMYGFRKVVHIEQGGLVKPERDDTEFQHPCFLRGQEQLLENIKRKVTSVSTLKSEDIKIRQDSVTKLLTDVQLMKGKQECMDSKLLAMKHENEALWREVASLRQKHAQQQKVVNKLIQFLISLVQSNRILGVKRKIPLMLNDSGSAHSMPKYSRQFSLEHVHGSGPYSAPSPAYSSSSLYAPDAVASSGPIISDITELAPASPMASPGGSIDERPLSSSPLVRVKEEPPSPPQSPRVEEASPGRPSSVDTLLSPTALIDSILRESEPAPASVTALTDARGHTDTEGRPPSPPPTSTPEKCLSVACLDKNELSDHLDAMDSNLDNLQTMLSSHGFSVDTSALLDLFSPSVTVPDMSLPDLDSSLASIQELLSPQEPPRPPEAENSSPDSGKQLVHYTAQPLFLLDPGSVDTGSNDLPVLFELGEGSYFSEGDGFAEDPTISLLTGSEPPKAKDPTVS
# ETV1, sequence (P50549 whole entry): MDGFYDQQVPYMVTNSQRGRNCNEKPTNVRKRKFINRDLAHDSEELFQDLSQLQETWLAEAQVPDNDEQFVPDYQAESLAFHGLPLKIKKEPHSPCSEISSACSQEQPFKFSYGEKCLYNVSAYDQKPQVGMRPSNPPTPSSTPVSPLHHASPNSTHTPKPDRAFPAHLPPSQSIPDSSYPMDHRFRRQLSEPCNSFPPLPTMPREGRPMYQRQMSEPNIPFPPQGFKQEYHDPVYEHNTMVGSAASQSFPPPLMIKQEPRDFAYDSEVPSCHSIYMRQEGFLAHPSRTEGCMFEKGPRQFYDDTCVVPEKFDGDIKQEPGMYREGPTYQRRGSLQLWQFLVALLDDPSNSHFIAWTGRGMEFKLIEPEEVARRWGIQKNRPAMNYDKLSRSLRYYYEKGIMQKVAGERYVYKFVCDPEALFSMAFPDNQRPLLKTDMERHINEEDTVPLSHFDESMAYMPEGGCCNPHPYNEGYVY
# ELF4, sequence (Q99607 whole entry): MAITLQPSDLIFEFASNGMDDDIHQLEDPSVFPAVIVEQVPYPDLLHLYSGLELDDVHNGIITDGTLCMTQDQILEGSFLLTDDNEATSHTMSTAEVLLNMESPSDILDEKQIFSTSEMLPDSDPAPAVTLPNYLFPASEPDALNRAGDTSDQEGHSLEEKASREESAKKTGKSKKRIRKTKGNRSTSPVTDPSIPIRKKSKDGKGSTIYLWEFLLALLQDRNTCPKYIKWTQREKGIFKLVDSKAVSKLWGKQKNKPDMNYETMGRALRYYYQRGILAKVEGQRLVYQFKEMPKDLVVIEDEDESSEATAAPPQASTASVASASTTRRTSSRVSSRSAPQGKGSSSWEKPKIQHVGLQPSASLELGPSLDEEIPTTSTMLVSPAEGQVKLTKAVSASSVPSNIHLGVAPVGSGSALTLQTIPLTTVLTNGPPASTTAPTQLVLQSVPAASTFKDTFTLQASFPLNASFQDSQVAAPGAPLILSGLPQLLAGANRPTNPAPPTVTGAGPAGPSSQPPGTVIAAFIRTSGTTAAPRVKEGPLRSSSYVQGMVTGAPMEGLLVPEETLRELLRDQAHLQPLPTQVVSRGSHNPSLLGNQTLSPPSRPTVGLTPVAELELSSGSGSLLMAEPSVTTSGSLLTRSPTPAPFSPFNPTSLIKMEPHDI
# SPIB, sequence (Q01892 whole entry): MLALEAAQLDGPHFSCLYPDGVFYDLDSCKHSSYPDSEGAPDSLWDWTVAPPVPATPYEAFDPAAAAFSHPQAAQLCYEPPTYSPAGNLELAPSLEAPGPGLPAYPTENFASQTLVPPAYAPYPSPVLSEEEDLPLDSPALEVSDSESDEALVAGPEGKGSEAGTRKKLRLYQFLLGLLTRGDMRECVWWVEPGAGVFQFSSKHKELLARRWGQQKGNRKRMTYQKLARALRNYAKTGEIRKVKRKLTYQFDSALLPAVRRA
sequence,measurement,setting,value
GCTCAC,binding signal,[1],"1.37 fold enrichment (6-mer frequency, TF over GST control)"
same,binding signal,[2],"1.51 fold enrichment (6-mer frequency, TF over GST control)"
same,binding signal,[3],"1.65 fold enrichment (6-mer frequency, TF over GST control)"
same,binding signal,[4],"1.51 fold enrichment (6-mer frequency, TF over GST control)"
same,binding signal,[5],"1.49 fold enrichment (6-mer frequency, TF over GST control)"
same,binding signal,[6],"1.51 fold enrichment (6-mer frequency, TF over GST control)"
same,binding signal,[7],"1.41 fold enrichment (6-mer frequency, TF over GST control)"
same,binding signal,[8],"1.44 fold enrichment (6-mer frequency, TF over GST control)"
same,binding signal,[9],"1.32 fold enrichment (6-mer frequency, TF over GST control)"
same,binding signal,[10],"1.54 fold enrichment (6-mer frequency, TF over GST control)"
same,binding signal,[11],"1.47 fold enrichment (6-mer frequency, TF over GST control)"
same,binding signal,[12],"1.22 fold enrichment (6-mer frequency, TF over GST control)"
same,binding signal,[13],"1.32 fold enrichment (6-mer frequency, TF over GST control)"
same,binding signal,[14],"1.53 fold enrichment (6-mer frequency, TF over GST control)"
same,binding signal,[15],"1.53 fold enrichment (6-mer frequency, TF over GST control)"
same,binding signal,[16],"1.63 fold enrichment (6-mer frequency, TF over GST control)"
same,binding signal,[17],"1.49 fold enrichment (6-mer frequency, TF over GST control)"
same,binding signal,[18],"1.37 fold enrichment (6-mer frequency, TF over GST control)"
same,binding signal,[19],"1.37 fold enrichment (6-mer frequency, TF over GST control)"
